Screening results: PubChem, The Scripps Research Institute Molecular Screening Center
GPR151 activ – activators of human GPR151; Q8TDV0; PathHunter beta-arrestin GPR151 cells, luminescence; activation, % at 11.2 µM; 650,000 tested, 1% active; AID 1508602; in the data active = activation above about 4.9%;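 also: 0% = median of compound wells and 100% = cells with positive control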
TEAD-YAP block – TEAD-YAP interaction inhibition; HEK-TIYL cells, TEAD-Gal4/YAP UAS-luciferase luminescence; inhibition, % at 9.12 µM; 640,000 tested, 1.4% active; in the data active = inhibition above about 32%;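 also: 0% = median of test compound wells and 100% = reference inhibitor wells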
FBW7 act – activators of human E3 ligase FBW7. Q969H0. AlphaScreen FBW7–phospho-cyclin E peptide binding, activator screen. normalized activity (activation), % at 26.1 µM. AID 1259310. 650,000 tested, 0.13% active; in the data active = normalized activity above about 1.9%;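 also: purified mutant Fbw7 with reduced substrate affinity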
MITF inh – inhibitors of human MITF; O75030; inhibition, % at 2.6 µM; AlphaScreen MITF homodimerization, bead proximity signal; 650,000 tested, 0.91% active; in the data active = inhibition above about 50%;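 also: 0% = vehicle wells with protein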
Target sequence (O75030 whole entry, looked up): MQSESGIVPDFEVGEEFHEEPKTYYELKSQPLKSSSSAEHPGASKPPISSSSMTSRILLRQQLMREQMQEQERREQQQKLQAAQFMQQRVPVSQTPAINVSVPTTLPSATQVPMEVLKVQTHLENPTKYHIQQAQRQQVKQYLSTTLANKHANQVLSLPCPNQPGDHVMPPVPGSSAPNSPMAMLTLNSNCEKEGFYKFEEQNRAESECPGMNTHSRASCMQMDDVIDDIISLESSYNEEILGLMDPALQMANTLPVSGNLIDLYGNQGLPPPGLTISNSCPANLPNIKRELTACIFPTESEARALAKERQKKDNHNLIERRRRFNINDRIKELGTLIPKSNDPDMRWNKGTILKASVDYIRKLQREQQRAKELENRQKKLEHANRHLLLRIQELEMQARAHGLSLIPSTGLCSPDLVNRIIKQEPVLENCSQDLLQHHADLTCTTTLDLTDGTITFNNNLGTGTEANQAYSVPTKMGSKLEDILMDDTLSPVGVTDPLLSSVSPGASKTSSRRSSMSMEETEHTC
MITF inh conf – human MITF inhibition, confirmation; shares compounds with MITF inh; AlphaScreen MITF homodimerization, biotin/His-MITF beads; inhibition, % at 2.6 µM; 4,700 tested, 16% active;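 active = inhibition above a cutoff derived from the DMSO control wells, cut at about 28% in these data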;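 also: 0% = MITF dimer wells with DMSO only; inhibitors lower the bead chemiluminescence by keeping MITF from dimerizing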
AlphaScreen DR – optically interferes with AlphaScreen signal in dose response; shares compounds with MITF inh; AlphaScreen optical interference counterscreen, cell-free; IC50, µM; 480 tested, 6% active; AID 1259373; call rule not given here
AlphaScreen intf2 – optically interferes with AlphaScreen signal | shares compounds with MITF inh | LysRS AlphaScreen counterscreen, signal interference, triplicate | inhibition, % at 2.6 µM | 4,700 tested, 7.6% active;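 active = inhibition above a cutoff derived from the DMSO control wells, cut at about 30% in these data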
* hit, by the source's call; . = not tested or not shown. In the library only some 3.5% were active in any assay of this set; here they are far more common.

SMILES | GPR151 activ | TEAD-YAP block | FBW7 act | MITF inh | MITF inh conf | AlphaScreen intf2 | others
COc1ccc(CN2CCN(Cc3ccc(F)cc3)CC2)cc1OCc1ccccc1 | 0 | -5 | 0 | 79* | 16 | 19
O=C(CNCc1cccnc1)Nc1ccc(C2CCCCC2)cc1 | 1 | 0 | 0 | 59* | 8 | 12
c1cncc(CN2CCN(Cc3ccncc3)CC2)c1 | 1 | 5 | 0 | 77* | 7 | 0
COc1cc2ccccc2cc1C(=O)NN=C1CCCCC1 | 3 | 23 | 0 | -1 | . | .
COC(=O)c1ccc(C)c(NC(=O)c2ccccc2SC)c1 | 1 | -2 | 0 | -2 | . | .
CCS(=O)(=O)N1CCN(Cc2cccc(Cl)c2)CC1 | 2 | -9 | 0 | 59* | 9 | 13
COc1cc(NC(=O)c2nn3c(C(F)(F)F)cc(-c4ccc(Br)cc4)nc3c2Cl)cc(OC)c1OC | 0 | 1 | 0 | 5 | . | .
O=C(c1ccc2c(=O)n(C3CCCCC3)c(SCc3cccc([N+](=O)[O-])c3)nc2c1)N1CCN(c2ccccc2)CC1 | 1 | -5 | 0 | 1 | . | .
CC(C)[C@@H]1NC(=O)[C@@H]2C[C@H](NCc3nc(-c4ccc(F)cc4)cs3)CN2C1=O | 0 | -9 | 0 | -5 | . | .
O=C1CC(N2CCN(S(=O)(=O)c3ccccc3F)CC2)C(=O)N1c1ccccc1F (centres undefined) | -1 | 1 | 0 | 79* | -14 | 4
C(=Nc1ccc(N=Cc2ccco2)cc1)c1ccco1 | 0 | 2 | 0 | 27 | . | .
Clc1c(OCCCN2CCNCC2)ccc2ccccc12 | 1 | -22 | 0 | 51* | -13 | -7
Cc1ccc(C(=O)Nc2ccccc2C#N)c(Cl)c1 | 0 | -32 | 1 | 63* | 5 | 7
CCOC(=O)CCCCC(=O)c1[nH]c(=O)[nH]c1C | -2 | -3 | -1 | 115* | 118* | 99*
O=C(CN1C(=O)C2CCCN2C(=O)c2ccccc21)Nc1ccc(F)cc1 (centres undefined) | -1 | 3 | 0 | 1 | . | .
COc1ccc(C2C(C#N)=C(N)OC3=C2C(=O)CC(C)(C)C3)c2ccccc12 (centres undefined) | 0 | 5 | 0 | 70* | 8 | 12
O=[N+]([O-])c1ccccc1S(=O)(=O)N1CCN(Cc2ccccc2C(F)(F)F)CC1 | -1 | 6 | 0 | 61* | 8 | 12
COc1ccc(NC(=O)c2sc3nc4cc(C)ccc4cc3c2N)cc1OC | 0 | 1 | 0 | 11 | . | .
N#CC1=C(N)Oc2n[nH]c(-c3ccccn3)c2C1c1ccc([N+](=O)[O-])s1 (centres undefined) | -2 | 9 | -1 | 107* | 117* | 100*
CCN(O)C(=O)Nc1cccc(Cl)c1 | 0 | -6 | 0 | 70* | -7 | -5
CN1CCN(CCOc2ccc(C(=O)c3ccccc3)cc2)CC1 | 3 | -17 | 1 | 81* | 3 | 0
O=C1OC(/C=C/c2cccc(Cl)c2Cl)=NC/1=C\c1ccccc1Cl | -1 | -5 | 0 | -9 | . | .
CCc1ccc(OCC(=O)c2ccc(O)c(CN(C)C)c2O)cc1 | 0 | 3 | 0 | -1 | . | .
O=C(OC1CCOC1=O)c1ccc(S(=O)(=O)NCc2ccco2)cc1 (centres undefined) | 1 | 6 | 0 | 53* | 52* | -8 | AlphaScreen DR=>7.1
COc1ccc(CN2CCN(C/C=C/c3ccccc3)CC2)cc1O | -1 | 1 | 0 | 62* | 1 | 8
SMILES | GPR151 activ | TEAD-YAP block | FBW7 act | MITF inh | MITF inh conf | AlphaScreen intf2 | others
Clc1ccc(-c2cn3c4ccccc4nc3n2CCNC2CCCCC2)cc1 | 1 | -4 | 1 | 3 | . | .
O=S(=O)(O)c1cc(S(=O)(=O)O)c2cc(O)c(S(=O)(=O)O)cc2c1 | -1 | 7 | -1 | 60* | 67* | 14 | AlphaScreen DR=>6.5
CCOC(=O)N1CCC(N(CCOC)C(=O)Nc2ccc(OCC)cc2)CC1 | 0 | -12 | 0 | -3 | . | .
O=C(NC1CC1)c1ccnc(-c2cccs2)c1 | 0 | -15 | 0 | 66* | 11 | 6
OCCCNc1cc(-c2cccc(C(F)(F)F)c2)nc(-c2cccnc2)n1 | 2 | 12 | 0 | 6 | . | .
O=C(CNCc1ccc(F)cc1)Nc1ccccc1N1CCOCC1 | -1 | 0 | 0 | 63* | -1 | 8
O=S(=O)(Cc1ccccc1)N1CCN(c2ccc(F)cc2)CC1 | 0 | 5 | 1 | -10 | . | .
O=[N+]([O-])c1ccc(S(=O)(=O)N2CCN(CCCc3ccccc3)CC2)cc1 | 1 | 2 | 0 | 56* | 14 | 15
COc1cccc(C(=O)N[C@H]2C[C@H]3C(=O)N[C@H](C)C(=O)N3C2)c1 | -1 | -5 | 0 | 66* | -2 | -7
CCOc1cc(/C=C(/C#N)C(=O)NCc2ccccc2)ccc1OC | 0 | 4 | 0 | 4 | . | .
CCOC(=O)C1CCCCN1Cc1ccccc1C(F)(F)F (centres undefined) | 0 | -9 | 0 | 53* | -3 | 6
CN(C)CCN(C(=O)OCc1ccccc1)c1cc(-c2cn[nH]c2)ccc1NC(=O)OCc1ccccc1 | 1 | -1 | 1 | 58* | 56* | -12 | AlphaScreen DR=>6.5
N/C(=N\c1nc2ccccc2o1)NC(=O)c1cccc(F)c1 | 1 | 6 | 0 | -19 | . | .
CCOc1ncccc1C(=O)OCC(=O)Nc1oc(-c2ccco2)c(-c2ccco2)c1C#N | -1 | 2 | 0 | 71* | 72* | 5 | AlphaScreen DR=>6.4
CCCCN(CC)C(=O)c1sc2nc(C)nc(N3CCC(C)CC3)c2c1C | 1 | -12 | 0 | -3 | . | .
O=C(NCc1cccnc1)C1CCCN(c2cc(-c3ccccc3)nc3ncnn23)C1 (centres undefined) | 0 | -5 | 0 | 17 | . | .
Cc1cccc(OCCCC(=O)Nc2nccs2)c1 | 2 | 4 | 0 | -5 | . | .
Cc1ccc(S(=O)(=O)N2CCN(CC(=O)c3c(C)[nH]c4ccccc34)CC2)cc1 | 0 | 3 | 0 | -1 | . | .
O=C(CCCCn1c(=O)[nH]c2ccsc2c1=O)N1CCN(C2CCCCC2)CC1 | 0 | 8 | 0 | 12 | . | .
COC(=O)c1ccc2c(=O)n(CCSCc3ccccc3)c(=S)[nH]c2c1 | -1 | -3 | 0 | 4 | . | .
O=C(Cn1cc(C(=O)c2ccco2)c2ccccc21)NCc1cccnc1 | 0 | 5 | 0 | 67* | 62* | -4 | AlphaScreen DR=>6.5
O=C(CN1CCC(Cn2cnc3ccccc32)CC1)Nc1cccc(F)c1 | 3 | 2 | 0 | 54* | 6 | 8
Clc1cc2nc(-c3ccco3)c(-c3ccco3)nc2cc1Cl | -1 | -3 | 0 | 21 | . | .
O=C(CNCCCO)Nc1ccccc1N1CCCCC1 | 0 | -2 | 0 | 57* | 7 | 18
O=C(c1cccnc1)N1CCN(Cc2ccc3ccccc3c2)CC1 | -1 | 7 | 0 | 37 | . | .
OCCCn1c(-c2ccc(F)cc2)csc1=Nc1ccc(F)cc1 | 0 | -19 | 0 | 11 | . | .
